# HT1080NT lethal: qHTS for induction of synthetic lethality in tumor cells producing 2HG: qHTS for the HT-1080-NT fibrosarcoma cell line. HT-1080-NT fibrosarcoma viability, CellTiter-Glo ATP luminescence, 48 h. Potency, µM (top dose mostly 46.1 µM), hits mostly cytotoxic. actives 1.6% (n = 360,000);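 note: NT is the 2HG producing partner of a matched IDH1 knockdown line; nearly all actives have a fitted effect of over 55% in size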
#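 Fibrosarcoma NT cells, 750 per well in 5% FBS RPMI, were exposed to compound for 48 hours. Viability: CellTiter-Glo luminescence.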
# KB-V1 MDR tox: qHTS assay for MDR1-selective chemotherapeutics: Primary screen using the drug-selected MDR subline cells KB-V1; KB-V1 MDR cells viability, CellTiter-Glo, 72 h; Potency, µM (highest dose often 46.1 µM), actives largely listed as cytotoxic; actives 3.4% (n = 400,000); AID 1347076, 2019; note: nearly all actives have a fitted effect of over 60% in size
#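 Cytotoxicity via CellTiter-Glo luminescence after 72 h compound exposure at 37 degrees C. Cells: drug-selected KB-V1 line, DMEM phenol-red free plus 10% FBS. Compounds tested at multiple concentrations; normalized data fitted to concentration-effect curves.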
# KB-3-1 tox: qHTS assay for MDR1-selective chemotherapeutics: Primary screen using the parental adenocarcinoma cell KB-3-1 | KB-3-1 viability, CellTiter-Glo ATP luminescence, 72 h | Potency, µM (titrated, usually from 46.1 µM), usual class: cytotoxic | actives 1.4% (n = 400,000) | AID 1347075, 2019; note: nearly all actives have a fitted effect of over 60% in size
#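 KB-3-1 cells, DMEM (no phenol red) + 10% FBS; compound by pin transfer, 72 h, 37 °C. Readout: CellTiter-Glo luminescence after 10 min. Data normalized, curve-fitted.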
# DT40 TDP1 no CPT: qHTS for Inhibitors of human tyrosyl-DNA phosphodiesterase 1 (TDP1): qHTS in cells in absence of CPT | AID 686978, 2013 | actives 15% (n = 420,000) | Potency, µM (doses to about 46.2 µM), hits mostly inhibitors | DT40 Tdp1-/- hTDP1 cells, no CPT, ATP luminescence, 48 h; note: nearly all actives have a fitted effect of over 55% in size
#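 Camptothecin absent (DMSO only). Human TDP1-complemented DT40 knockout cells, 400 cells/well, 37 °C for minimum 48 hr; ATP measured via CellTiter-Glo, 30 min dark incubation, luminescence.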
# HT1080 IDH1KD tx: qHTS for induction of synthetic lethality in tumor cells producing 2HG: qHTS for the HT-1080-IDH1KD cell line. Potency, µM (doses to about 46.1 µM), actives largely listed as cytotoxic. HT-1080 IDH1 knockdown viability, ATP luminescence, 48 h. actives 2% (n = 360,000)
#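 Luminescent ATP read-out (CellTiter-Glo, 10 min at room temperature) after 48 h compound exposure at 37 °C gave viability of IDH1-knockdown HT-1080 cells. Activity was normalised to DMSO and cell-free wells, then fitted as concentration-response curves.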
# TDP1 cell CPT: qHTS for Inhibitors of human tyrosyl-DNA phosphodiesterase 1 (TDP1): qHTS in cells in presence of CPT. chicken DT40 Tdp1-/-;hTDP1 cells + 20 nM CPT, ATP luminescence, 48 h. Potency, µM (doses to about 46.2 µM), actives largely listed as inhibitors. actives 12% (n = 420,000). AID 686979, 2013; note: nearly all actives have a fitted effect of over 55% in size
#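 Chicken DT40 Tdp1-/- cells complemented with human TDP1, 400 cells/well, exposed to compounds plus 20 nM camptothecin for at least 48 h at 37 C; viability read as ATP content by CellTiter-Glo luminescence.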
# Hits are given with their value; n = inactive; u = inconclusive; x = no result given; [ ] = another dose, or the depositor's remark. Rows were chosen to be rich in hits. Some 19% of all compounds tested hit in one or more screens of this group. Calls come from the whole dose curve; as a rule, active = well fitted curve in the direction sought with a large enough effect; inconclusive = small, poorly fitted or top-dose-only effect, or another doubt; inactive = no such curve, though single readings can be large; an effect the other way counts as inactive or inconclusive.
SMILES,HT1080NT lethal,KB-V1 MDR tox,KB-3-1 tox,DT40 TDP1 no CPT,HT1080 IDH1KD tx,TDP1 cell CPT
CNC(=S)N1N=C(c2ccc(C)cc2)CC1c1ccc(OC)c(OC)c1 (centres undefined),n,n,n,15µM,n,u
CCOC(=O)N1CCN(C(=O)C2CCCN(c3nc4ccc(OCC)cc4s3)C2)CC1 (centres undefined),n,n,n,u,n,u
CCC(C)NC(=O)CC(NS(=O)(=O)c1ccc(C)cc1)c1ccc(OC)cc1 (centres undefined),n,8.2µM,n,n,n,n
CCOC(=O)C1CCN(c2nc3ccccc3nc2C(C#N)C(=O)OCCOC)CC1 (centres undefined),n,n,n,u,n,u
CN1/C(=C\C(=O)C[n+]2cccc(Br)c2)C(C)(C)c2ccccc21,n,n,u,5.8µM,n,4.6µM
CCCN(CC1CCCO1)C(=O)CCc1nnc(CCc2ccc(OC)cc2)o1 (centres undefined),n,n,n,u,n,23µM
CC(=O)c1cccc(CN2CCCC(C(=O)Nc3cccc(-n4cccn4)c3)C2)c1 (centres undefined),n,n,n,23µM,n,u
CCOC(=O)C1CCN(c2ncnc3c2nc2n3CCCCC2)CC1,x,n,n,n,x,n
O=C(/C=C/c1ccccc1)c1cc(Br)ccc(=O)c1O,18.4µM,u,11.6µM,4.61µM,u,3.66µM
CC1Cc2cc(S(=O)(=O)N3CCCCC3)ccc2N1C(=O)C1CCC1 (centres undefined),n,n,n,u,n,21µM
CCN(CC)S(=O)(=O)c1ccc(/C(O)=C(\C#N)c2nc3ccccc3n2C)cc1,n,u,n,u,n,u
CC[N+](CC)(CCNC(=O)C(=O)NCC[N+](CC)(CC)Cc1ccccc1Cl)Cc1ccccc1Cl,x,x,x,n,x,n
Cc1ccc(C(=O)Nc2nc(C(N)C(C)C)cs2)cc1 (centres undefined),n,n,n,16µM,n,u
Cc1ccc(-n2ncc3c(NNC(=O)c4cccs4)ncnc32)cc1,n,u,n,n,n,n
CCN(CC(=O)Nc1c(F)cccc1F)C(=O)c1nn(C)c(=O)c2ccccc12,n[9.24 µM],n,n,n,n,n
COc1cccc(OC)c1C(=O)Nc1ccc(N2CCN(C(=O)c3cccs3)CC2)cc1,n,n,n,u,n,n
CCOc1ccccc1NC(=O)C(OC(=O)c1cnccn1)c1ccccc1 (centres undefined),n,18µM,n,n,n,n
O=C(NC(c1ccco1)c1cc(Cl)c2cccnc2c1O)c1ccc(Cl)cc1 (centres undefined),x,n,n,x,x,x
CCN(CC)C(=O)Cn1c(=O)n(Cc2ccc(F)cc2)c(=O)c2sccc21,n,n,n,u,n,9.2µM
COc1cccc(NC(=O)c2ccc(NCCCN3CC(C)CC(C)C3)c([N+](=O)[O-])c2)c1 (centres undefined),u,n,n,u,u,n
CCOC(=O)C[C@H]1c2ccccc2S(=O)(=O)N1Cc1cc(OC)c(OC)c(OC)c1,n,u,n,10µM,n,15µM
Cc1ccc([N+](=O)[O-])cc1N(CC(=O)Nc1ccc(S(=O)(=O)Nc2cccc(C(F)(F)F)c2)cc1)S(C)(=O)=O,u,n,u,18µM,u,u
